Results on twelve compounds are retold here after PubChem BioAssay (NCATS).

Values joined by “and” are separate entries in the source; they are usually repeats but may differ in a detail not shown here. Identical values can stand only once. Inconclusive results are not listed. Unmarked numbers belong to inactive results. Active and inactive are the calls of the source. Calls come from the whole dose curve; as a rule, active = well fitted curve in the direction sought with a large enough effect; inconclusive = small, poorly fitted or top-dose-only effect, or another doubt; inactive = no such curve, though single readings can be large; an effect the other way counts as inactive or inconclusive.

One assay concerns CAOV3. In words: Primary qHTS to identify gynecologic anti-cancer compounds using libraries of approved drugs and bioactive compounds (AID 1345084). Note: nearly all actives have a fitted effect of over 55% in size. The following applies: Gynecologic cancer cell panel viability, ATPlite luminescence, 48 h; series mostly up to 57.5 µM. Put shortly: (§1)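 Luminescence from the ATPlite ATP-monitoring reagent indicates viable cell number; lower signal means cytotoxicity. Cells received compound 16 h after seeding and were exposed for 48 h across five concentrations.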
Background: qHTS replaces the single test concentration by a dilution series.

Another assay concerns CASKI. Described as above. As to conditions: Gynecologic cancer cell panel viability, ATPlite luminescence, 48 h; series mostly up to 57.5 µM. In short, it runs like this:
as §1

Another assay concerns Es-2. The assay is described as above. The following applies: Gynecologic cancer cell panel viability, ATPlite luminescence, 48 h; series mostly up to 57.5 µM. In short, it runs like this:
as §1
Background: Cellular ATP, detected with luciferase, serves as a proxy for viable cell number.

The subject of a further assay is HeLa. The assay is described as above. The following applies: Gynecologic cancer cell panel viability, ATPlite luminescence, 48 h; series mostly up to 57.5 µM. Put shortly: as §1
A further assay concerns Hek293T. The description is as above. The following applies: Gynecologic cancer cell panel viability, ATPlite luminescence, 48 h, control line for the selectivity index; series mostly up to 57.5 µM. Put shortly:
as §1

A further assay deals with JEG-3. Described as above. As to conditions: Gynecologic cancer cell panel viability, ATPlite luminescence, 48 h; series mostly up to 57.5 µM. Put shortly: as §1
In another assay the test system is OV90. The description is as above. The following applies: Gynecologic cancer cell panel viability, ATPlite luminescence, 48 h; series mostly up to 57.5 µM. In short, it runs like this: as §1
In a further assay the test system is PA-1. Described as above. As to conditions: Gynecologic cancer cell panel viability, ATPlite luminescence, 48 h; series mostly up to 57.5 µM. In short, it runs like this:
as §1

Another assay relates to SKOV3. Described as above. As to conditions: Gynecologic cancer cell panel viability, ATPlite luminescence, 48 h; series mostly up to 57.5 µM. Put shortly:
as §1

For a further assay, the system named is Tov-21-G. The assay is described as above. As to conditions: Gynecologic cancer cell panel viability, ATPlite luminescence, 48 h; series mostly up to 57.5 µM. In short, it runs like this: as §1
The next assay deals with Tov112D. Described as above. The following applies: Gynecologic cancer cell panel viability, ATPlite luminescence, 48 h; series mostly up to 57.5 µM. In short, it runs like this: as §1
A short description of assay [1]: Drug repurposing screens with cells derived from glioblastoma tumor samples (AID 1345199). Note: nearly all actives have a fitted effect of over 40% in size. Note: potency is the fitted concentration of half-maximal effect. The following applies: GBM patient neurospheres viability, ATP luminescence, 48 h. In short, it runs like this:
(§2)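 Primary testing used CD133+ neurospheres from four GBM patients, seven concentrations, 48 h exposure and ATP-based viability; confirmation added three slower-growing patient lines.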

The subject of the next assay is astro. The assay is described as above. The following applies: viability, ATP luminescence, 48 h; series mostly up to 45.9 µM. Put shortly:
as §2

The mark [2] stands for this setting: at 45.9 µM (top of the series), tumour line B.
[3] abbreviates: at 45.9 µM (top of the series), tumour line D.
The mark [4] stands for this setting: at 46 µM (top of the series), tumour line A.
Where [5] appears, read: at 46.1 µM (top of the series), tumour line C.
% is set by controls: 0 for no effect and ±100 for the full control effect.

Turning to `C[C@@H]1C[C@H]2[C@@H]3CCC4=CC(=O)C=C[C@]4(C)[C@@]3(F)[C@@H](O)C[C@]2(C)[C@@]1(O)C(=O)COP(=O)(O)O`, the Potency entry with CAOV3, in the assay on CASKI, in the assay on Es-2, in the assay with HeLa, with Hek293T and with JEG-3 was “inactive” throughout. For the same compound, the Potency result with OV90, with PA-1, in the assay with SKOV3, in the assay with Tov-21-G, with Tov112D and in the assay on astro was “inactive” each time. The activity, negative = cell killing in assay [1] (setting [2]) was -3.61%; in assay [1] (setting [3]) it was 1.29%; in assay [1] (setting [4]), -0.902%; in [1] (setting [5]), -0.678%.
As for `CCC(=O)O[C@]1(C(=O)CCl)[C@@H](C)C[C@H]2[C@@H]3C[C@H](F)C4=CC(=O)C=C[C@]4(C)[C@@]3(F)[C@@H](O)C[C@@]21C`, the Potency entry in the assay with CAOV3, with CASKI, in the assay on Es-2, in the assay with HeLa, in the assay with Hek293T and in the assay with JEG-3 was “inactive” each time. Further, the Potency result in the assay with OV90, in the assay with PA-1, in the assay on SKOV3, in the assay with Tov-21-G, in the assay with Tov112D and in the assay with astro was “inactive” throughout. Moreover, the activity, negative = cell killing is -14.4% in [1] (setting [2]) and -33.8% in [1] (setting [3]).
`NC(=O)c1cccc(-c2cc(O)cc(OC(=O)NC3CCCCC3)c2)c1`: the Potency entry in the assay with CAOV3, in the assay on CASKI, in the assay with Es-2, with HeLa, in the assay with Hek293T and in the assay on JEG-3 was “inactive” each time. Moreover, the Potency entry with OV90, with PA-1, in the assay on SKOV3, in the assay with Tov-21-G and with Tov112D was “inactive” throughout.
Take `COC(=O)[C@H](CC1C=NC=N1)NCC12CC3CC(CC(C3)C1)C2` (stereo partly drawn): the Potency result with CAOV3, with CASKI, with Es-2, in the assay with HeLa, in the assay with Hek293T and in the assay on JEG-3 was “inactive” in each case. Moreover, the Potency result in the assay with OV90, in the assay with PA-1, with SKOV3, in the assay with Tov-21-G and in the assay with Tov112D was “inactive” throughout.
For `C[C@]12C=CC(=O)C=C1CC[C@@H]1[C@@H]2[C@@H](O)C[C@@]2(C)[C@H]1CC[C@]2(O)C(=O)COC(=O)CCC(=O)O`, the Potency result with CAOV3, with CASKI, with Es-2, in the assay on HeLa, in the assay on Hek293T and in the assay on JEG-3 was “inactive” in each case. Further, the Potency entry in the assay with OV90, in the assay with PA-1, in the assay with SKOV3, in the assay on Tov-21-G, in the assay with Tov112D and with astro was “inactive” throughout. The activity, negative = cell killing is -11.2% in assay [1] (setting [2]), -5.28% in assay [1] (setting [3]), -20.8% in assay [1] (setting [4]) and 7.76% in assay [1] (setting [5]).
Turning to `CC(=O)OC(C)OC(=O)C(C)c1ccc(-c2ccccc2)c(F)c1` (stereo not drawn), the Potency entry in the assay with CAOV3, with CASKI, with Es-2, in the assay on HeLa, in the assay on Hek293T and with JEG-3 was “inactive” each time. Further, the Potency result in the assay with OV90, in the assay with PA-1, with SKOV3, with Tov-21-G, with Tov112D and with astro was “inactive” throughout. Further, the activity, negative = cell killing in [1] (setting [2]) is 13.2% and -1.22%; in [1] (setting [3]) it was 13.1% and -23.3%; in [1] (setting [4]), -17.1%; in assay [1] (setting [5]) it was 1.46% and -25.4%.
Turning to `COC(=O)[C@@]1(C)CC[C@]2(C(=O)O[C@@H]3O[C@H](CO)[C@@H](O)[C@H](O)[C@H]3O)CC[C@]3(C)C(=CCC4[C@@]5(C)CC[C@H](O[C@@H]6O[C@H](C(=O)O)[C@@H](O)[C@H](O)[C@H]6O)C(C)(C)C5CC[C@]43C)[C@@H]2C1` (stereo partly drawn), the activity change, negative = cytotoxicity is -1.21% [at 11.6 µM] in the assay with CAOV3; -4.58% [at 11.6 µM] in the assay with CASKI; -0.312% [at 11.6 µM] in the assay with Es-2; -10.5% [at 11.6 µM] in the assay on HeLa; -3.38% [at 11.6 µM] with Hek293T; -1.5% [at 11.6 µM] in the assay on JEG-3. Moreover, the activity change, negative = cytotoxicity was -2.61% [at 11.6 µM] in the assay with OV90; -17.6% [at 11.6 µM] with PA-1; -12.6% [at 11.6 µM] in the assay with SKOV3; 1.4% [at 11.6 µM] in the assay on Tov-21-G; -8.48% [at 11.6 µM] in the assay with Tov112D.
For the compound `C[C@@H]1C/C=C/C=C\C=C\C=C\[C@H](O[C@@H]2O[C@H](C)[C@@H](O)[C@H](N)[C@@H]2O)C[C@@H]2O[C@](O)(C[C@@H](O)C[C@H]3O[C@@H]3/C=C/C(=O)O1)C[C@H](O)[C@H]2C(=O)O`, the Potency result in the assay with CAOV3, in the assay with CASKI, with Es-2, in the assay with HeLa, with Hek293T and in the assay with JEG-3 was “inactive” in each case. The Potency result with OV90, in the assay with PA-1, with SKOV3, in the assay with Tov-21-G and in the assay on Tov112D was “inactive” in each case.
As to `CC[C@H]1OC(=O)C[C@@H](O)[C@H](C)[C@@H](O[C@@H]2O[C@H](C)[C@@H](O)[C@H](N(C)C)[C@H]2O)[C@@H](CCN2C[C@H](C)C[C@H](C)C2)C[C@@H](C)C(=O)/C=C/C(C)=C/[C@@H]1CO[C@@H]1O[C@H](C)[C@@H](O)[C@@H](OC)[C@H]1OC`, the Potency entry in the assay with CAOV3, in the assay with CASKI, in the assay on Es-2, with HeLa, in the assay on Hek293T and in the assay on JEG-3 was “inactive” each time. The Potency entry in the assay with OV90, with PA-1, in the assay on SKOV3, in the assay with Tov-21-G, in the assay on Tov112D and in the assay on astro was “inactive” each time. For the same compound, the activity, negative = cell killing in [1] (setting [2]) is -3.99%; in assay [1] (setting [3]), -15.7%; in [1] (setting [5]), -6.47%. Moreover, the Potency in [1] (tumour line A) was 22.4 µM (active).
On to `CC(C)CC(=O)OC[C@H]1O[C@@](COC(=O)CC(C)C)(O[C@H]2O[C@H](CO)[C@@H](O)[C@H](O)[C@H]2O)[C@@H](OC(=O)CC(C)C)[C@@H]1OC(=O)CC(C)C`, for which the Potency entry in the assay on CAOV3, in the assay with CASKI, with Es-2, in the assay on HeLa, in the assay on Hek293T and in the assay on JEG-3 was “inactive” each time. The Potency entry in the assay on OV90, with PA-1, in the assay on SKOV3, with Tov-21-G and in the assay on Tov112D was “inactive” each time.
For the compound `COC(=O)C1C(c2ccc(O)cc2)C(C(=O)OC)C1c1ccc(O)cc1` (stereo not drawn), the Potency result in the assay with CAOV3, in the assay with CASKI, in the assay on Es-2, in the assay with HeLa, in the assay on Hek293T and in the assay on JEG-3 was “inactive” in each case. The Potency entry in the assay on OV90, with PA-1, with Tov-21-G and with Tov112D was “inactive” throughout.
Consider `C[C@@H]1O[C@@H](OC[C@H]2O[C@@H](OCC3CCC4CC3C4(C)C)[C@H](O)[C@@H](O)[C@@H]2O)[C@H](O)[C@H](O)[C@H]1O` (stereo partly drawn), for which the Potency result with CAOV3, in the assay on CASKI, in the assay on Es-2, with HeLa, in the assay on Hek293T and in the assay on JEG-3 was “inactive” each time. Further, the Potency entry in the assay on OV90, in the assay on PA-1, in the assay on Tov-21-G and in the assay with Tov112D was “inactive” in each case.
